High-throughput results (PubChem)
Rows were chosen to be rich in hits. Some 1% of all compounds tested hit in one or more screens of this group.
KCNH2 WT inh: KCNH2 (human, wildtype) channel inhibition; U2OS, BacMam KCNH2, thallium flux FluxOr; stronger effect = lower value; activity change, % at 1.84 µM; 0.37% of 340,000 active;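 active = maximum activity change below -70%; inconclusive = maximum activity change between -70% and -50%; inactive = maximum activity change above -50%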
Target sequence (Q12809 whole entry, looked up): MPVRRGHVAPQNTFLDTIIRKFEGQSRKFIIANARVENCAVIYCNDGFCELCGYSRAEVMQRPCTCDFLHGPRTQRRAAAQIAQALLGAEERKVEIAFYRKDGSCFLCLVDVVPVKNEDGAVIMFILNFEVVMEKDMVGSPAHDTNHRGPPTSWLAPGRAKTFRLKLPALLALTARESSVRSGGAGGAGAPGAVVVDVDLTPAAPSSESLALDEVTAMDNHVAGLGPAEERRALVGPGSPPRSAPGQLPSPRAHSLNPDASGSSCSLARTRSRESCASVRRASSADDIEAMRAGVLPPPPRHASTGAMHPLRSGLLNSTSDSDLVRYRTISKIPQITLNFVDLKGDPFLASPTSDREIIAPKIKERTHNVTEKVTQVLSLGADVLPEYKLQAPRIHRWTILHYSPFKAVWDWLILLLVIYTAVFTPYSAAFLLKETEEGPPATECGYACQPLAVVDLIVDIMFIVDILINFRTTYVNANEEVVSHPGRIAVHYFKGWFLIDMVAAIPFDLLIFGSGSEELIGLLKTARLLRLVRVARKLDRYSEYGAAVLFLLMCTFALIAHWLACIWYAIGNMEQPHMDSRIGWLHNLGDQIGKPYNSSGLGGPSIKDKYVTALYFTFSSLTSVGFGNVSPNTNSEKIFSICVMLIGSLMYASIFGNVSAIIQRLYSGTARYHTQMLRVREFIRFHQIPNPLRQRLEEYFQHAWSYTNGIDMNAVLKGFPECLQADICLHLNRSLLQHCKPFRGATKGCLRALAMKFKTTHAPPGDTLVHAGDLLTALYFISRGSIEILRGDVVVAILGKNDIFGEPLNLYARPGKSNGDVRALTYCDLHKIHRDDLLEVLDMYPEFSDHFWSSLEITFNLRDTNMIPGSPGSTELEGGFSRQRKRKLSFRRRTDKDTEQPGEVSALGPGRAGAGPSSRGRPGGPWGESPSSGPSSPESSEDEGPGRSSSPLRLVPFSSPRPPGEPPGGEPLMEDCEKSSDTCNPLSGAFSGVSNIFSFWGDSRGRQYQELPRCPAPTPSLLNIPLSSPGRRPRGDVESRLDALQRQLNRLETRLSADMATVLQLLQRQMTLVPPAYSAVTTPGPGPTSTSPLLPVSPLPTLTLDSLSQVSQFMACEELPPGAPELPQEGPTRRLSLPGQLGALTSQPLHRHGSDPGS
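U2OS cells transduced with wild-type KCNH2 virus are loaded with FluxOr dye for 45 min, and thallium flux is measured in kinetic reads before and after stimulation buffer. Rate constants are normalized to DMSO controls.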
TRPML1 blocker: inhibitors of human TRPML1 channel; 0.02% of 390,000 active; TRPML1-inducible cells, Ca2+ dye fluorescence, FDSS; stronger effect = lower value; inhibition of EC80 agonist-evoked calcium signal; Q9GZU1; activity change, negative = inhibition, % (no concentration beside the values); in the data active = activity change below about -50%; inconclusive = between about -30% and that limit;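 note: stimulus is agonist 54-4 at its EC80 concentration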
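Tet-induced TRPML1-DL cells loaded with Ca8 no-wash calcium dye were read kinetically on FDSS. Compound addition was followed by EC80 agonist 54-4 (4 uM final); inhibition was read over 110 s.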
TRPML1 ag: agonists of human TRPML1 channel. TRPML1-expressing cells, Ca2+ dye fluorescence, FDSS. activation, % (test concentration not listed). 0.12% of 410,000 active. AID 624414; in the data active = activation above about 50%; inconclusive = mostly about 30% to 49%
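Tetracycline-induced TRPML1-DL cells are seeded and incubated overnight before loading with a no-wash Ca2+ dye and quencher. Agonist activity is taken from the 110 s fluorescence read following compound pin-transfer on an FDSS, before EC80 54-4 challenge.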
PTAP TSG101 blk: blocks PTAP/TSG101 interaction to inhibit HIV-1 budding. Q99816. Fluorescence polarization, FITC-PTAP peptide / Tsg101 binding. Potency, µM (doses to about 115 µM), actives largely listed as inhibitors. 340,000 tested, under 10 active. AID 493005; active = well fitted inhibition curve with a large enough effect in the main read-out, with a control signal flat, not every such curve was filed as active; inconclusive = small, poorly fitted or top-dose-only effect, or effect the other way, or a change in a side signal; inactive = no such curve, though single readings can be large or run the other way
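Tsg101 binding domain (10 uM final) was mixed with compound and a FITC-labeled PTAP peptide (50 nM final) in HEPES pH 7.5 buffer with NaCl, Tween 20, EDTA and TCEP; fluorescence polarization was read after 20 min at r.t.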
GRP78 ERSR act: inducers of ER stress response in human glioma cells; U87-MG GRP78 promoter luciferase reporter, 16 h; Potency, µM, usual class: activators; AID 602332; 0.02% of 420,000 active; active = well fitted activation curve with a large enough effect; inconclusive = small, poorly fitted or top-dose-only effect; inactive = no such curve, though single readings can be large or run the other way; note: series mostly up to about 76 µM; nearly all actives have a fitted effect of over 35% in size
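ERSR induction read as luciferase luminescence (Bright-Glo, 10 min at room temperature) in stably transfected human U87-MG glioma cells exposed to compounds for 16 h, using GRP78 as sensor.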
KCNH2 3.1 inh: inhibitors of human KCNH2 3.1 potassium channel isoform | U2OS KCNH2 3.1, thallium flux FluxOr; stronger effect = lower value | activity change, % (tested at about 1.8 µM) | 0.95% of 340,000 active | AID 720553;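 active = maximum activity change below -70%; inconclusive = maximum activity change from -70% to -50%; inactive = maximum activity change above -50%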;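 note: thallium influx rate constant from kinetic fluorescence after stimulation buffer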
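Thallium flux read-out: FluxOr dye with Red40 quencher in HBSS/HEPES, 45 min at RT. Rate constants from kinetic reads were normalized to positive and negative DMSO controls. Cells: U2OS virally expressing the 3.1 isoform.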
Each line names hits and unclear results; the compound was inactive in the other large screens.

Cc1cc(C)n(-c2cccc(C(=O)NCC3Cc4cc(Cl)cc(-c5cnccn5)c4O3)c2)n1 (stereo not drawn)	none (no result: KCNH2 WT inh, TRPML1 blocker, TRPML1 ag, PTAP TSG101 blk, KCNH2 3.1 inh)
COc1ccc2c(c1)sc(N)[n+]2Cc1cc(C)cc2cccnc12	KCNH2 3.1 inh -77.4
COc1cc(C)ccc1OCc1cc(C(=O)NC2CCOCC2)no1	none (no result: PTAP TSG101 blk)
Cc1ccc(CN2CCN(Cc3c[nH]c4ccccc34)CC2CCO)o1 (stereo not drawn)	none
COc1ccc(C(=O)NC2CCCCCC2)cc1S(=O)(=O)Nc1ccc(Br)cc1	KCNH2 3.1 inh -80.4
COc1cccc(-c2nc(CN3CCN(C(=O)c4ccco4)CC3)c(C)o2)c1OC	KCNH2 3.1 inh -89.8 (no result: PTAP TSG101 blk)
COc1cc(/C=C/CN2CCOc3ccc(C(O)c4cccnc4)cc3C2)ccc1O (stereo not drawn)	none (no result: KCNH2 WT inh, TRPML1 blocker, TRPML1 ag, PTAP TSG101 blk, KCNH2 3.1 inh)
O=C(Nc1ccc(N2CCN(C(=O)c3ccccc3)CC2)c(Cl)c1)c1ccco1	none
O=[N+]([O-])c1ccc(CSc2nnc3ccccn23)cc1	none
COC(=O)C1=C(C)N(Cc2ccccc2)C(=NCCc2cccnc2)N[C@H]1c1ccccc1	none
COCC(=O)Nc1cc(C(=O)N2CCCCC2c2nccn2C)cc2nc(-c3ccccc3)n(C)c12 (stereo not drawn)	none (no result: KCNH2 WT inh, TRPML1 blocker, TRPML1 ag, PTAP TSG101 blk, KCNH2 3.1 inh)
CN1CCN(c2ccc(NC(=O)COc3ccccc3)cc2Cl)CC1	none
Cc1cc(-c2nn(-c3ccccc3F)cc2CN2CCN(c3ccncc3)CC2)c(C)s1	KCNH2 WT inh -137, KCNH2 3.1 inh -136
OC(CN1C2=NCCCN2c2ccccc21)c1ccc(Cl)cc1 (stereo not drawn)	KCNH2 3.1 inh -74
COc1cccc(CNC(=O)c2c(OC)cc(=O)n3c2CCN(C(=O)c2ccccc2Cl)CC3)c1	none (no result: KCNH2 WT inh, TRPML1 blocker, TRPML1 ag, PTAP TSG101 blk, KCNH2 3.1 inh)
Cc1ccc(CN2CCN(Cc3cc(=O)c4ccccc4[nH]3)CC2CCO)o1 (stereo not drawn)	KCNH2 WT inh -118
CCOc1ccc(CNc2ccc3c(c2)ncn3C)cc1	none
O=C(c1cnn2cccnc12)N1CCOc2ccc(C(O)C(c3ccccc3)c3ccccc3)cc2C1 (stereo not drawn)	none (no result: KCNH2 WT inh, TRPML1 blocker, TRPML1 ag, PTAP TSG101 blk, KCNH2 3.1 inh)
CCCN1C=CC(=CC=C(C#N)C#N)C=C1	PTAP TSG101 blk inconclusive
CCN1C(=O)[C@H]2[C@@H](c3ccc(-c4ccc5c(c4)OCO5)c(OC)c3)N[C@@](Cc3ccccc3)(C(=O)OC)[C@H]2C1=O	KCNH2 3.1 inh -111.2
Cc1nn(-c2nc3ccccc3[nH]2)c(N)c1-c1ccc(Cl)cc1	KCNH2 3.1 inh -84
CN(C)S(=O)(=O)c1ccc(N2CCCC2)c(C(=O)N2CCN(c3ccc([N+](=O)[O-])cc3)CC2)c1	KCNH2 WT inh -82.8, KCNH2 3.1 inh -115.9
CC/C=C/C(=O)N1CC2(CC(c3cccc(NC(=O)COc4ccc(Cl)cc4)c3)=NO2)C[C@H]1C(N)=O (stereo partly drawn)	KCNH2 3.1 inh -71.1
O=C(COc1ccccc1[N+](=O)[O-])Nc1ccc(NC(=O)c2cc3ccccc3o2)cc1	KCNH2 3.1 inh -119.0
Clc1ccc(CN2C3=NCCCN3c3ccccc32)cc1	KCNH2 3.1 inh inconclusive
OC(CN1C2=NCCN2c2ccccc21)c1ccc(Br)cc1 (stereo not drawn)	KCNH2 3.1 inh -73
O=C(c1ccccc1)c1ccc(OCC(O)CN2CCN(Cc3ccccc3)CC2)cc1 (stereo not drawn)	KCNH2 3.1 inh -84.9
CCCCCCN1C=CC(=C/C=C(\C#N)C(=O)OCC)C=C1	TRPML1 ag 59.5, PTAP TSG101 blk inconclusive
CCCC(=O)N1CCN(c2ccc(NC(=O)c3cc4ccccc4o3)cc2Cl)CC1	KCNH2 WT inh inconclusive, KCNH2 3.1 inh -89.7
OC(CN1C2=NCCN2c2ccccc21)c1ccccc1 (stereo not drawn)	none
COc1ccc(NS(=O)(=O)c2c(C(=O)N3CCCCCC3)c(C)n(C)c2C)cc1	KCNH2 3.1 inh -74
COc1ccc(-c2cc(C#N)nc(Oc3ccc(Cl)cc3)n2)cc1	none
O=C(c1ccccc1Cl)N1CCC(N2CCC(C(=O)N3CCCC3)CC2)CC1	KCNH2 3.1 inh -87.2
Cc1cc(Cl)ccc1OCC(=O)N1CCOc2ccc(CN3C[C@@H](C)O[C@@H](C)C3)cc2C1	none (no result: KCNH2 WT inh, TRPML1 blocker, TRPML1 ag, PTAP TSG101 blk, KCNH2 3.1 inh)
Cc1ccc(C(=O)C2(C)C3c4cc(Br)ccc4OC(=O)C32C(=O)c2ccco2)cc1 (stereo not drawn)	KCNH2 3.1 inh -114.1
